# Results as given in ChEMBL document CHEMBL3988442, “University of Dundee, Small-Polar-MMV Screening Library” (2021).
# About 1,000 (1.4%) of roughly 69,000 compounds showed an effect of 50% or more. The sample holds strong results, similar compounds and a random draw of the others, so the mix is not that of the screen.
# Test system: Leishmania donovani
# Assay: Leishmania intramacrophage assay
# Type: functional, organism-based
# Set-up: scale not given: in the data most compounds retested in dose-response had high values
smiles,measurement,setting,value
N#Cc1ccccc1CN1C[C@@H]2CC[C@H](C1)N(CC1CC1)C2=O,Percent Effect,"30 µM, 30.03 µM",6.562%
COc1ccc(CNC(=O)CCc2c(C)noc2C)cc1F,Percent Effect,"30.3 µM, […]",14.24%
c1ccc(Cc2nc(CNC3CCC4(CCNCC4)CC3)no2)cc1,Percent Effect,"30.3 µM, […]",-22.96%
CCOC(=O)N1CCN(C(=O)C2CC(=O)N(c3ccccc3Br)C2)CC1 (centres undefined),Percent Effect,"30.3 µM, […]",15.14%
Cc1c(Cl)cccc1NCc1nc2n(n1)CCCCC2,Percent Effect,"30.3 µM, […]",55.49%
Cc1ccccc1NCc1nc2n(n1)CCCCC2,Percent Effect,"30.3 µM, […]",-2.813%
Cc1ccc(Cl)cc1NCc1nc2n(n1)CCCCC2,Percent Effect,"30.3 µM, […]",5.268%
Cl.Cl.O=C(NCc1cncc2c1CCN(Cc1cccc(F)c1)C2)C1CC1,Percent Effect,"30 µM, 30.03 µM",-3.8%
CC(NC(=O)NCCn1ccnc1)c1nncn1C (centres undefined),Percent Effect,"30.3 µM, […]",-59.34%
CCc1nc(NC(=O)NCCc2scnc2C)nn1C,Percent Effect,"30.3 µM, […]",-19.54%
CC1CCCN(Cc2csc(-c3ncccn3)n2)CC1 (centres undefined),Percent Effect,"30 µM, 30.03 µM",43.73%
CCCC1CCCN(Cc2csc(-c3ncccn3)n2)CC1 (centres undefined),Percent Effect,30 µM,77.24%
CCCC1CCCN(Cc2csc(-c3cnn(C)c3)n2)CC1 (centres undefined),Percent Effect,"30 µM, 30.03 µM",-20.44%
O=C1NC(c2cccnc2)=NC12CCN(CCCc1ccccc1)CC2,Percent Effect,"30.3 µM, […]",-4.495%
CC1=NC2(CCN(CC(C)c3ccccc3)CC2)C(=O)N1 (centres undefined),Percent Effect,"30.3 µM, […]",10.6%
CC(CN1CCC2(CC1)N=C(c1cccnc1)NC2=O)c1ccccc1 (centres undefined),Percent Effect,"30.3 µM, […]",100.2%
Cc1nc(CN2CCCC(CCc3ccc(F)c(F)c3)C2)c[nH]1 (centres undefined),Percent Effect,"30.3 µM, […]",65.39%
Cc1nc(CN2CCCC(CCc3c(F)cccc3F)C2)c[nH]1 (centres undefined),Percent Effect,"30 µM, 30.03 µM",47.92%
Cc1nc(CN2CCCC(CCc3ccc(F)cc3F)C2)c[nH]1 (centres undefined),Percent Effect,"30 µM, 30.03 µM",30.76%
COCC1CN(C(=O)Nc2cc(-n3cccc3)ccc2F)CCO1 (centres undefined),Percent Effect,"30.3 µM, […]",7.734%
CNC(=O)CN1CCOC(c2cccc(N)n2)C1 (centres undefined),Percent Effect,"30.3 µM, […]",18.21%
CN(Cc1nnc(C2CC2)n1C)C1CCN(Cc2nccn2C)C1 (centres undefined),Percent Effect,30 µM,20.02%
O=C(NCCc1nncn1C1CC1)C1(Cc2ccccc2)CCC1,Percent Effect,"30.3 µM, […]",8.956%
CN(C)CCN(Cc1ccccn1)Cc1ccnn1C1CCCCO1.O=C(O)CC(O)(CC(=O)O)C(=O)O (centres undefined),Percent Effect,"30.3 µM, […]",29.57%
CC(=O)N1CCc2c(nc(N(C)C)nc2N(C)CCCC2CCCO2)C1 (centres undefined),Percent Effect,"30.3 µM, […]",-1.539%
CCN(CCN(C)C)c1nc(CCN)nc2sc(C)c(C)c12,Percent Effect,"30.3 µM, […]",54.95%
Cc1sc2nc(CCN)nc(N(C)CCCC3CCCO3)c2c1C (centres undefined),Percent Effect,"30.3 µM, […]",63.54%
COCCN(CC1CC1)c1nc(CCN)nc2sc(C)c(C)c12,Percent Effect,"30.3 µM, […]",77.93%
CCCSc1nn(CCN(C)C)c2nc3sc(C)c(CC)c3c(=O)n12,Percent Effect,"30.3 µM, […]",45.45%
Cc1sc2nc(CCN)nc(N(CCN(C)C)CC3CCCO3)c2c1C (centres undefined),Percent Effect,"30.3 µM, […]",38.72%
Cc1nn(C2CCS(=O)(=O)C2)c(O)c1Cc1ccccc1 (centres undefined),Percent Effect,"30.3 µM, […]",20.59%
Cc1csc(CN(CC2CCCO2)C(=O)c2ccc(C)nc2C)n1 (centres undefined),Percent Effect,"30.3 µM, […]",-39.1%
Cc1cc(=O)n(C)cc1NC(=O)Cc1cccc(Cl)c1,Percent Effect,"30.3 µM, […]",-5.155%
CCOCC1CN(CC2CC2)Cc2nn(CC3CC3)cc21.O=C(O)C(F)(F)F (centres undefined),Percent Effect,"30.3 µM, […]",-3.875%
CNC(=O)c1ccc(C2CN(C(=O)c3cnn(C)c3)CCO2)nc1 (centres undefined),Percent Effect,"30.3 µM, […]",4.595%
CN(C)CCO[C@@H]1CC[C@H]2[C@H]1OCCN2C(=O)COc1ccccc1.O=C(O)C(F)(F)F,Percent Effect,"30 µM, 30.03 µM",28.35%
NS(=O)(=O)c1ccc(N2CCN(CCCc3cn[nH]c3)CC2)cc1,Percent Effect,"30.3 µM, […]",-5.312%
COc1ccc(S(=O)(=O)N2CCC[C@@H]3CN(C(=O)C4CC4)C[C@@H]32)cc1F,Percent Effect,"30.3 µM, […]",-21.4%
COc1cc(C(C)=O)ccc1OCCNCc1ccco1.Cl,Percent Effect,"30.3 µM, […]",31.62%
COc1cc(CNCc2ccco2)ccc1OCCO.Cl,Percent Effect,"30.3 µM, […]",36%
CCCc1ccc(OCCNCc2ccco2)c(OC)c1.Cl,Percent Effect,"30.3 µM, […]",65.86%
Cc1noc(CN(Cc2cccc(C#N)c2)Cc2ccco2)n1,Percent Effect,"30.3 µM, […]",-9.737%
O=C(c1cnccn1)N1CCN2C[C@H](OCC3CC3)C[C@H]2C1,Percent Effect,"30.3 µM, […]",-6.525%
Cc1cc(Cc2ccccc2F)cc(C2CCCNC2)n1 (centres undefined),Percent Effect,"30.3 µM, […]",9.469%
Cc1cc(Cc2ccccc2)cc(C2CCCNC2)n1 (centres undefined),Percent Effect,"30.3 µM, […]",19.14%
Cc1cc(Cc2ccccc2C)cc(C2CCCNC2)n1 (centres undefined),Percent Effect,"30.3 µM, […]",39.73%
Cc1cccc(Cc2cc(C)nc(C3CCCNC3)c2)c1 (centres undefined),Percent Effect,"30.3 µM, […]",59.44%
Cc1cc(Cc2cccc(C(F)(F)F)c2)cc(C2CCCNC2)n1 (centres undefined),Percent Effect,"30.3 µM, […]",91.42%
Cc1cc(Cc2ccc(F)cc2)cc(C2CCCNC2)n1 (centres undefined),Percent Effect,"30.3 µM, […]",22.51%
CC(O)CCN(C)C(=O)Nc1ccc(Br)cc1 (centres undefined),Percent Effect,"30.3 µM, […]",-0.06572%
Cc1ccc(CNC(=O)CN2CCCC(Cn3cncn3)C2)cc1 (centres undefined),Percent Effect,30 µM,15.14%
Nc1nc(N2CCCCCC2)ncc1C(=O)NCc1ccc(F)c(Cl)c1,Percent Effect,"30.3 µM, […]",1.039%
CC(CO)CSc1ncnc2[nH]ncc12 (centres undefined),Percent Effect,"30.3 µM, […]",-17.01%
O=C(O)C(F)(F)F.O=C(O)C(F)(F)F.O=C1COC2(CCN(Cc3cccnc3)CC2)CN1,Percent Effect,"30.3 µM, […]",22.41%
CC(C)Nc1nc2c(c(NC3CC3)n1)CCN(C(=O)C1CCOC1)CC2 (centres undefined),Percent Effect,"30.3 µM, […]",26.08%
CC(C)Nc1nc2c(c(NC3CC3)n1)CCN(C1CCOCC1)CC2,Percent Effect,"30.3 µM, […]",70.3%
Cc1nc2c(c(NC(C)C)n1)CCN(C1CCOCC1)CC2.O=C(O)C(F)(F)F,Percent Effect,"30.3 µM, […]",14.91%
CC(C)N(CCO)C(=O)C1CCC(=O)N(CCc2cccc(F)c2)C1 (centres undefined),Percent Effect,"30.3 µM, […]",21.22%
OCC1(Cc2ccc(Cl)cc2)CCN(Cc2cccnc2)CC1,Percent Effect,"30.3 µM, […]",13.26%
Cc1n[nH]c(C)c1NC(=O)Nc1cccnc1N1CCCC1,Percent Effect,"30.3 µM, […]",-22.16%
CSc1ccc2cc(CN(C)CCO)c(=O)[nH]c2c1,Percent Effect,"30.3 µM, […]",10.15%
COCc1cn(C2CCN(CCC(C)c3ccccc3)CC2)nn1 (centres undefined),Percent Effect,"30.3 µM, […]",15.55%
CNCc1cn(C2CCN(CCC(C)c3ccccc3)CC2)nn1 (centres undefined),Percent Effect,"30.3 µM, […]",69.72%
CC(CCN1CCC(n2cc(CCO)nn2)CC1)c1ccccc1 (centres undefined),Percent Effect,"30.3 µM, […]",17.91%
Cc1noc(C)c1CCCNC(=O)C1CCCN(C(=O)C2CC2)C1 (centres undefined),Percent Effect,"30.3 µM, […]",17.01%
CCSc1cc(C(=O)NCc2ccccc2O)ccn1,Percent Effect,"30 µM, 30.03 µM",52.62%
CCSc1cc(C(=O)NCCNC(=O)Cc2ccccc2)ccn1,Percent Effect,"30.3 µM, […]",42.53%
CCSc1cc(C(=O)NCc2ccc(C(=O)NC)cc2)ccn1,Percent Effect,"30.3 µM, […]",-0.2287%
COCCC(=O)N[C@H]1CN(c2nc(C)c3c(n2)CCCC3)C[C@@H]1C1CC1,Percent Effect,"30.3 µM, […]",-3.355%
CNCC(=O)N[C@H]1CN(c2nc(C)c3c(n2)CCCC3)C[C@@H]1C1CC1,Percent Effect,"30.3 µM, […]",61.72%
CNc1nc(N2C[C@H](NC(=O)CCOC)[C@@H](C3CC3)C2)nc2c1CCC2,Percent Effect,"30.3 µM, […]",20.37%
Cc1ccc(CN(C)C(=O)c2cnsn2)cc1,Percent Effect,"30.3 µM, […]",19.42%
CCn1nc(CC(C)C)cc1C(=O)N1CC(c2ccncc2)C1,Percent Effect,"30.3 µM, […]",24.78%
CCC(C(=O)NCCc1nc(C)cc(C(F)(F)F)n1)n1cccn1 (centres undefined),Percent Effect,"30.3 µM, […]",69.8%
CCC(C(=O)NCc1nc(C)cc(C(F)(F)F)n1)n1cccn1 (centres undefined),Percent Effect,"30.3 µM, […]",13.87%
CCOCC(=O)NCCc1nc(C)cc(C(F)(F)F)n1,Percent Effect,"30.3 µM, […]",-29.08%
O=C(CC1NC(N2CCc3ccccc3C2)=NC1=O)Nc1ccccc1 (centres undefined),Percent Effect,"30.3 µM, […]",4.892%
COCCC(=O)N1CCN(CC(C)C)c2nc(C)ccc2C1.O=C(O)C(F)(F)F,Percent Effect,"30.3 µM, […]",8.451%
CC1(NC(=O)Cc2cccs2)CCS(=O)(=O)C1 (centres undefined),Percent Effect,"30.3 µM, […]",19.51%
CC(C)Cn1nc2ccc(S(=O)(=O)N3CCC(C)CC3)cn2c1=O,Percent Effect,"30.3 µM, […]",58.76%
CCn1nc2ccc(S(=O)(=O)N3CCSCC3)cn2c1=O,Percent Effect,"30.3 µM, […]",8.958%
CC(C)CCn1nc2ccc(S(=O)(=O)N3CCOCC3)cn2c1=O,Percent Effect,"30.3 µM, […]",-38.47%
CCN(C)S(=O)(=O)N(Cc1cscn1)c1ccccc1,Percent Effect,"30.3 µM, […]",-18.14%
Cc1nc(C2CCCN2CCCS(N)(=O)=O)no1 (centres undefined),Percent Effect,30 µM,6.42%
Cc1ccc(-c2cc(C(=O)NCCCc3csc(N)n3)[nH]n2)o1,Percent Effect,"30.3 µM, […]",-46.01%
Cc1ccc(-c2cc(C(=O)NCCCc3csc(N)n3)[nH]n2)s1,Percent Effect,"30.3 µM, […]",19.81%
Cn1cccc1-c1cc(C(=O)NCCCc2csc(N)n2)[nH]n1,Percent Effect,"30.3 µM, […]",54.27%
Cc1ccc(N2CC[C@@H]3O[C@@H](COCc4cccnc4)CC[C@@H]32)nn1.O=C(O)C(F)(F)F.O=C(O)C(F)(F)F,Percent Effect,"30.3 µM, […]",-9.892%
CCN1CC2(CCNCC2)COc2ccccc2S1(=O)=O.O=C(O)C(F)(F)F,Percent Effect,"30 µM, 30.03 µM",13.53%
O=C(c1ccn(COc2ccc(F)cc2)n1)N1CCCC1,Percent Effect,"30.3 µM, […]",0.02157%
CC(C)c1ccc(OCn2ccc(C(=O)N3CCCC3)n2)cc1,Percent Effect,"30 µM, 30.03 µM",59.3%
O=C(c1ccn(COc2ccc(F)cc2)n1)N1CCCCCC1,Percent Effect,"30.3 µM, […]",-66.53%
Cc1nsc(C(=O)NCCc2ccc(Cl)cc2)n1,Percent Effect,"30.3 µM, […]",25.28%
Cc1ccnc(NCCCN2CCc3ccccc32)n1,Percent Effect,"30.3 µM, […]",20.07%
CN(C)c1nc(NCCCN2CCc3ccccc32)ncc1F,Percent Effect,"30.3 µM, […]",50.82%
Cc1cnc(NCCCN2CCc3ccccc32)nc1,Percent Effect,"30.3 µM, […]",21.16%
CNC(=O)c1cccc(NC(=O)CN2CCN(S(C)(=O)=O)CC2)c1,Percent Effect,"30 µM, 30.03 µM",9.767%
Cc1ccc(OCC(=O)N(C)Cc2cccc(F)c2)cn1,Percent Effect,"30.3 µM, […]",34.51%
NC(=O)C1CCN(C(=O)NC2CCN(CC3CCCC3)C2)CC1 (centres undefined),Percent Effect,"30.3 µM, […]",54.02%
CSC(C)(C)CNC(=O)NC1CCN(CC2CC2)C1 (centres undefined),Percent Effect,"30.3 µM, […]",2.957%
O=C(CCN1CCOCC1)NC1CCCN(CC2CCCCC2)C1 (centres undefined),Percent Effect,"30.3 µM, […]",10.41%
O=C(NC1CCN(CC2CCCC2)C1)N1CCC(OCC2CC2)CC1 (centres undefined),Percent Effect,"30.3 µM, […]",32.77%
O=C(CCN1CCCCO1)NC1CCCN(CC2CCCCC2)C1 (centres undefined),Percent Effect,"30.3 µM, […]",-1.788%
O=C(NC1CCN(CC2CC2)C1)N1CCC(OC2CCCCC2)CC1 (centres undefined),Percent Effect,"30.3 µM, […]",53.02%
